Assay results reported in PubChem BioAssay AID1159580 (chemical genetic matrix, 2015).
The whole screen tested about 5,500 compounds, of which about 2,000 (36%) were called active. About 18% were inconclusive and are not listed. Cut-off read from the data, not from the text of the source: active = normalized growth mostly below about 0.91 (no sharp cut-off); inconclusive = no clear call, values can overlap the other calls; inactive = mostly above about 0.92. This is one part of the list.

Experiment: chemical genetic growth profiling, strain panel (AID 1159580);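 note: tested at 20 µM; growth read once vehicle control cultures reached saturation at 30 °C; 1 = growth at the plate median or of vehicle wells; lower values mean less growth of the strain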
Details: S. cerevisiae deletion strains, growth OD
[1] = locus YAL013W, strain DEP1, active compounds read low
[2] = locus YMR263W, strain SAP30, active compounds read low
[3] = locus YNL153C, strain GIM3, active compounds read low
[4] = locus YNL322C, strain KRE1, active compounds read low

Measured: normalized growth

NC1=C(c2ccccc2)C(=O)NC1=O
inactive: [1] 1.01 | locus YBR229C, strain ROT2, active compounds read low 1.05 | locus YCL061C, strain MRC1, active compounds read low 1.03 | locus YDL101C, strain DUN1, active compounds read low 0.993 | locus YDR150W, strain NUM1, active compounds read low 0.991 | locus YEL061C, strain CIN8, active compounds read low 0.999 | locus YGR078C, strain PAC10, active compounds read low 0.998 | locus YGR229C, strain SMI1, active compounds read low 1.01 | locus YHR030C, strain SLT2, active compounds read low 1.02 | locus YHR087W, strain rtc3, active compounds read low 0.988 | locus YJR043C, strain POL32, active compounds read low 1.01 | locus YJR075W, strain HOC1, active compounds read low 0.95 | locus YLR039C, strain RIC1, active compounds read low 1.02 | locus YLR058C, strain SHM2 (second series), active compounds read low 1.02 | locus YLR085C, strain ARP6, active compounds read low 0.946 | locus YLR262C, strain YPT6, active compounds read low 1.01 | locus YML094W, strain GIM5, active compounds read low 0.993 | locus YMR219W, strain ESC1, active compounds read low 0.984 | [2] 1.01 | locus YNL128W, strain TEP1, active compounds read low 1.03 | [3] 1 | locus YNL298W, strain CLA4 (second series), active compounds read low 0.996 | [4] 1 | locus YNR030W, strain Alg12, active compounds read low 0.989 | locus YPL055C, strain LGE1, active compounds read low 0.994 | locus YPL241C, strain CIN2, active compounds read low 1.01 | locus YPR135W, strain CTF4, active compounds read low 0.974

CCCCCCCCCCCCCCCCCCOC[C@H](COP(=O)([O-])OCC[N+](C)(C)C)OC
inactive: [1] 1 | locus YAL040C, strain CLN3, active compounds read low 1.04 | locus YCL061C, strain MRC1 (second series), active compounds read low 1.02 | locus YDR363W, strain ESC2, active compounds read low 0.992 | locus YER002W, strain NOP16, active compounds read low 1.04 | [2] 0.998 | locus YMR307W, strain GAS1, active compounds read low 1 | [3] 0.997 | locus YNL175C, strain NOP13, active compounds read low 1.05 | locus YNL197C, strain WHI3, active compounds read low 1.01 | locus YNL224C, strain SQS1, active compounds read low 1.04 | [4] 0.988 | locus YOR083W, strain WHI5 (second series), active compounds read low 1.02
